High-throughput results: PubChem BioAssay, Broad Institute
This is a sample that favours compounds with a hit; in the whole collection about 2.6% have one here.
c-Myc SMM: binds human c-Myc on microarray | small molecule microarray, His-c-Myc binding, anti-His fluorescence | calls only | 17,000 tested, 1.5% active | AID 624141;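 active means spot fluorescence over background with P-value below 7% in all four replicate spots, showing protein binding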;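 further: score is binary with 100 for all four spots passing and 0 otherwise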
p53 PUMA act: mutant p53 pathway reactivation; SW480 PUMA-promoter luciferase; AID 624151; activation, % at 9.98 µM; 28,000 tested, 1.5% active; in the data active means activation above about 52%
mut p53 SMM: mutant p53 (human) binding; 17,000 tested, 0.4% active; calls only; AID 624136; small molecule microarray binding, anti-GST fluorescence;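 active means compounds whose four printed spots each glow above background more than chance allows, each with a p-value under 7%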
NFkB binder: NF-kappa-B p105 (human) binding | calls only | AID 624139 | 17,000 tested, 1.3% active | P19838 | Small molecule microarray, anti-His fluorescence binding;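 active means spot fluorescence over background significantly raised, with a chance value under 7% in all four replicate spots of the compound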;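 further: probe protein is his-tagged human p50 processed subunit at 1 µg/ml; raw spot fluorescence signals with no normalization applied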
STAT3 SMM: STAT3 (human) binding. Small molecule microarray, His-STAT3 binding, anti-His fluorescence. 17,000 tested, 0.2% active. calls only. AID 624138. P40763;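 active means compounds whose four printed spots each show fluorescence over background unusually high for their array block, chance value under 7%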
* marks the source's active call; other numbers are inactive results; i = inactive; . = no result given; + = active, no number.

SMILES | c-Myc SMM | p53 PUMA act | mut p53 SMM | NFkB binder | STAT3 SMM
Cc1cc2nnc(SCC(=O)Nc3sc4c(c3C#N)CCC4)n2c2ccccc12 | . | -15 | . | . | .
C[C@@H]1CN([C@H](C)CO)C(=O)c2cccc(NS(=O)(=O)c3ccccc3)c2O[C@H]1CN(C)S(=O)(=O)c1ccc(Cl)cc1 | i | . | i | i | i
COc1ccc(NC(=O)Nc2ccc3c(c2)CC(=O)N([C@@H](C)CO)C[C@@H](C)[C@H](CN(C)C)O3)cc1 | i | 5 | i | i | i
O=C(O)C[C@H]1C[C@@H]2c3cc(NC(=O)CC4CC4)ccc3O[C@@H]2[C@@H](CO)O1 | . | 1 | . | . | .
COc1ccc(CNc2nc(-c3ccc(Cl)cc3)nn2C(=O)c2ccco2)cc1 | . | 87* | . | . | .
CC1CCC2(NC1)OC1CC3C4CC=C5CC(O[C@@H]6O[C@H](CO)[C@@H](O[C@@H]7O[C@@H](C)[C@H](O)[C@@H](O)[C@H]7O)[C@H](O)[C@H]6O)CCC5(C)C4CCC3(C)C1C2C (some centres not stated) | i | 3 | i | + | i
COCc1c(Br)c(C)nc(OCC(=O)O)c1C#N | + | -3 | i | + | i
COc1ccc(S(=O)(=O)N(C)CC(=O)O)cc1C | . | 12 | . | . | .
COC(=O)c1sc(NC(=S)Nc2c(C)nn(Cc3c(F)c(F)c(F)c(F)c3F)c2C)c(C(=O)OC)c1C | . | 7 | . | . | .
COc1cc(-c2nc3ccccc3s2)cc(Br)c1OCC(=O)O | + | -19 | i | i | i
CCOC(=O)c1c(CSc2nc(C)cc(C)n2)nc2c3ccccc3ccn12 | . | 90* | . | . | .
Cc1[nH]c2ccccc2c1C(=O)CSc1nc2ccccc2[nH]1 | . | 62* | . | . | .
Cc1ccc2nc(-c3ccc(NC(=O)CS(=O)(=O)Cc4ccccc4)cc3)sc2c1 | . | 75* | . | . | .
COc1cc(NC(=O)C(C)Oc2ccc(Cl)cc2Cl)ccc1NC(=O)c1ccco1 (configuration not stated) | . | 67* | . | . | .
Cc1cc(C)c(C)c(OCC(O)Cn2cnc3ccccc32)c1 (configuration not stated) | . | -13 | . | . | .
O=C(c1cc2cc(Br)ccc2oc1=O)N1CCN(CCN2C(=O)c3cccc4cccc(c34)C2=O)CC1 | . | 65* | . | . | .
Cc1nnc(SCc2nc(N)nc(Nc3ccccc3)n2)s1 | i | 23 | i | i | i
Cn1c(=O)c2c(nc(NCC(O)c3ccccc3)n2Cc2ccc(F)cc2)n(C)c1=O (configuration not stated) | . | -28 | . | . | .
CCOC(=O)c1ccccc1NC(=O)COc1ccccc1 | i | 8 | i | i | i
COC(=O)c1ccccc1NC(=O)C1=C(C)NC(=S)NC1c1cc(Cl)cc(OC)c1OC(C)C (configuration not stated) | . | -5 | . | . | .
C[C@@H]1CN([C@H](C)CO)C(=O)Cc2cc(NC(=O)Cc3ccccc3)ccc2O[C@@H]1CN(C)Cc1ccc(C(=O)O)cc1 | i | 7 | i | i | i
O=C(O)CCC(=O)Nc1ccc(Br)c2cccnc12 | + | 3 | i | i | i
COc1ccccc1C(=O)Nc1ccc2c(c1)nc(CCNC(C)=O)n2C | . | 131* | . | . | .
CC1OC(OC2C(OC3C(O[C@H]4CC[C@@]5(C)C(CC[C@]6(C)C5CC=C5C7CC(C)(C)CC(O)[C@]7(C)CC[C@]56C)C4(C)C)OC(C(=O)O)C(O)C3O)OCC(O)C2O)C(O)C(O)C1O (some centres not stated) | + | 13 | i | + | i
O=C(CSc1ncnc2sc3c(c12)CCC3)Nc1cccc(-c2nc3ccccc3s2)c1 | . | 80* | . | . | .
SMILES | c-Myc SMM | p53 PUMA act | mut p53 SMM | NFkB binder | STAT3 SMM
CC(C)NCc1ccccc1OCC(N)=O | i | 1 | i | i | i
Cc1ccc(NC(=O)COc2ccc(Br)cc2CO)cc1 | . | 68* | . | . | .
CC1(C)CC[C@]2(C(=O)O)CC[C@]3(C)C(=CCC4[C@@]5(C)CC[C@H](O[C@@H]6O[C@H](C(=O)O)[C@@H](O[C@@H]7O[C@H](CO)[C@@H](O)[C@H](O)[C@H]7O)[C@H](O)[C@H]6O[C@@H]6O[C@H](CO)[C@@H](O)[C@H](O)[C@H]6O)C(C)(C)C5CC[C@]43C)C2C1 (some centres not stated) | + | 6 | i | + | +
CCc1ccccc1NC(=O)CSc1nnc(C)s1 | i | 7 | i | i | i
Cc1cc(C)cc(OCC(=O)Nc2cccc(-c3nnc(-c4ccco4)o3)c2)c1 | . | 42 | . | . | .
COc1ccc(-c2nc3ccccc3s2)cc1NC(=O)COc1ccc(Br)cc1 | . | 79* | . | . | .
O=C(CSc1nnc(-c2ccncc2)o1)c1ccc2ccccc2c1 | i | 21 | i | i | i
C[C@@H]1CN([C@@H](C)CO)C(=O)c2cccc(NC(=O)C3CCOCC3)c2O[C@H]1CN(C)Cc1ccc(Cl)c(Cl)c1 | + | -4 | i | i | i
COc1cc(C(=O)NC(=S)Nc2cccc(-c3nc4ncccc4o3)c2C)cc(OC)c1OC | . | -69 | . | . | .
O=C(NCc1ccccn1)Nc1ccccc1Cl | . | 143* | . | . | .
Cn1c2ccccc2c2nnc(SCCN3CCCCC3)nc21 | + | 5 | i | i | i
COc1ccc(NC(=O)c2ccco2)c(NC(=O)CSc2ccc(Cl)cc2)c1 | . | -7 | . | . | .
COc1ccc(-n2c(SCCCN3C(=O)c4cccc5cccc(c45)C3=O)nnc2-c2ccncc2)cc1 | . | -3 | . | . | .
Cc1ccc(O)c(NC(=O)c2nc3ncccn3n2)c1 | i | 58* | i | i | i
C[C@@H]1CN([C@H](C)CO)C(=O)Cc2cc(NC(=O)Nc3cccc4ccccc34)ccc2O[C@@H]1CN(C)C(=O)Nc1cccc2ccccc12 | + | -45 | i | + | i
CNC[C@@H]1Oc2ccc(NC(=O)C3CC3)cc2C(=O)N([C@H](C)CO)C[C@H]1C | + | 9 | i | + | i
C[C@@H]1CN([C@@H](C)CO)C(=O)c2cc(NC(=O)CCC(F)(F)F)ccc2O[C@@H](C)CCCCO[C@H]1CN(C)C(=O)CCC(F)(F)F | i | 4 | i | + | i
COCCOC(=O)N1C(=O)[C@@]2(c3ccccc31)[C@H](C(N)=O)[C@H]1C(=O)O[C@H](c3ccccc3)[C@H](c3ccccc3)N1[C@@H]2c1ccc(OCCO)cc1 | i | . | i | i | i
C[C@@H]1CN([C@H](C)CO)C(=O)Cc2cc(NC(=O)Nc3ccc(C(F)(F)F)cc3)ccc2O[C@@H]1CN(C)Cc1ccncc1 | + | -42 | i | + | i
COc1ccc(C#Cc2ccc3c(c2)[C@]2(C(=O)N3)[C@H](C(=O)Nc3nc4ccccc4s3)[C@H]3C(=O)O[C@H](c4ccccc4)[C@H](c4ccccc4)N3[C@@H]2c2ccc(OCCO)cc2)cc1 | i | . | i | i | i
O=C1c2ccccc2C(=O)N1CCCSc1nccn1-c1cc(Cl)ccc1Cl | . | -5 | . | . | .
COC(=O)C(CC#Cc1ccc2c(c1)[C@]1(C(=O)N2)[C@H](C(N)=O)[C@H]2C(=O)O[C@H](c3ccccc3)[C@H](c3ccccc3)N2[C@@H]1c1ccccc1OCCO)C(=O)OC | i | . | + | i | i
COc1ccc(NC(=O)c2ccco2)cc1NC(=O)C(C)Oc1ccc(Cl)cc1Cl (configuration not stated) | . | -9 | . | . | .
COCC#Cc1cnc2c(c1)C(=O)N([C@H](C)CO)C[C@@H](C)[C@@H](CN(C)C(=O)c1ccc3c(c1)OCO3)O2 | . | 18 | . | . | .
COc1ccc(Cl)cc1NC(=O)COc1ccccc1[N+](=O)[O-] | i | 23 | i | i | i
C[C@@H]1CN([C@H](C)CO)C(=O)c2cccc(NC(=O)Nc3ccc4c(c3)OCO4)c2O[C@H]1CN(C)C | i | 60* | i | i | i
S=C1NC2=C(C(c3ccccc3)N1)N1CCC2CC1 (configuration not stated) | . | -14 | . | . | .
CS(=O)(=O)N(CC(=O)O)c1ccc(Cl)cc1 | . | -10 | . | . | .
